# Laboratory results published in article PMC5540273 (PLoS ONE, 2017).
# What was measured:
# Settings in all cases: concentration: 1 μM, replicates: in singlicate; n = 1
# [1] = test system: NEK6
# [2] = test system: NEK7
# [3] = test system: NEK9
# [4] = test system: T1, NIK
# T1 construct: gene MAP3K14
# [5] = test system: T2, NIM1
# T2 construct: gene MGC42105
# [6] = test system: NLK
# [7] = test system: T3, OSR1
# T3 construct: gene OXSR1
# [8] = test system: PAK1
# [9] = test system: PAK2
# [10] = test system: PAK3
# [11] = test system: PAK4
# [12] = test system: PAK6
# [13] = test system: PAK7
# [14] = test system: T4, PCTK1
# T4 construct: gene CDK16
# [15] = test system: T5, PCTK2
# T5 construct: gene CDK17
# [16] = test system: T6, PCTK3
# T6 construct: gene CDK18
# [17] = test system: PDGFRA
# [18] = test system: PDGFRB
# [19] = test system: PDPK1
# [20] = test system: PFTAIRE2
# 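Note: KINOMEscan kinase panel screen.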
SMILES,%Inh [1] [%],%Inh [2] [%],%Inh [3] [%],%Inh [4] [%],%Inh [5] [%],%Inh [6] [%],%Inh [7] [%],%Inh [8] [%],%Inh [9] [%],%Inh [10] [%],%Inh [11] [%],%Inh [12] [%],%Inh [13] [%],%Inh [14] [%],%Inh [15] [%],%Inh [16] [%],%Inh [17] [%],%Inh [18] [%],%Inh [19] [%],%Inh [20] [%]
CC(=O)Nc1ccc(COc2ccc(Nc3ccnc4cc(-c5ccccn5)ccc34)cc2)cc1.Cl [GW440148],0,0,20,0,23,0,0,15,0,22,0,13,15,1,17,18,99.1,100,0,26
Cc1cn2c(=O)cc(N3CCOCC3)nc2n1Cc1cccc(Cl)c1Cl [GSK2334006],18,0,8,0,7,9,1,12,10,15,0,2,0,5,9,13,0,31,25,22
COc1cc2ncn(-c3cc(OCc4sccc4Cl)c(C(N)=O)s3)c2cc1OC [GSK448459],0,0,0,22,30,0,11,17,10,20,0,6,0,4,0,13,25,76,0,0
Cc1nnc(-c2ccc3occ(-c4ccc(C(C)O)cc4)c3c2)o1 (centres unmarked),4,0,0,0,0,2,25,14,16,23,10,11,1,18,11,1,0,8,0,0
O=C(NOCC1CC1)c1ccc(F)c(F)c1Nc1ccc(I)cc1Cl,0,0,0,0,0,0,0,0,0,0,0,0,3,0,0,1,0,8,0,0
CN(C(=O)c1ccc(-c2cc(-c3c[nH]nc3-c3ccccn3)ccn2)cc1)C1CCOCC1 [GW810083],6,6,18,29,20,0,0,0,0,0,28,0,16,0,0,0,4,0,0,29
COC(=O)Nc1nc2cc(Oc3ccc(NC(=O)Nc4cc(F)ccc4F)cc3)ccc2[nH]1.Cl [GW701424],0,0,0,44,30,10,14,0,0,0,0,0,12,0,0,23,98.9,100,0,0
